# Compound activity: PubChem, National Center for Advancing Translational Sciences (NCATS)
# Shown are actives, neighbours in structure and some others; about 2.3% of the full set was active somewhere.
# ALOX12 inh – ALOX12 (human) lipoxygenase inhibition; actives 1.1% (n = 580,000); P18054; Potency, µM (top dose mostly 108 µM), for the others: top-dose activity change, negative = inhibition, actives largely listed as inhibitors; purified 12hLO, xylenol orange hydroperoxide absorbance; AID 1671190; further: on the % scale 0 is the no-effect control and ±100 the full control effect
#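 Hydroperoxide product was detected by ferrous iron/xylenol orange as the 573 to 405 nm absorbance ratio. Arachidonic acid at 40 uM (final) was turned over for 30 min at room temperature by 150 nM human 12hLO, pH 7.0 Hepes buffer, after 15 min compound preincubation.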
# GRP78 ERSR act – inducers of ER stress response in human glioma cells; AID 602332; U87-MG GRP78 promoter luciferase reporter, 16 h; actives 0.02% (n = 420,000); Potency, µM, without a hit: at the top dose activation, most hits filed as activators; further: series mostly up to about 76 µM; % of control where 0% means no effect; nearly all actives have a fitted effect of over 35% in size
#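 ERSR induction read as luciferase luminescence (Bright-Glo, 10 min at room temperature) in stably transfected human U87-MG glioma cells exposed to compounds for 16 h, using GRP78 as sensor.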
# PTHR1 ag – PTHR1 (human) receptor agonism; HEK293 GP2 PTHR1 cells, GloSensor cAMP luminescence, 1 h; actives 0.075% (n = 410,000); Potency, µM (top dose mostly 115 µM), inactives show top-dose activation, usual class: activators; Q03431; further: nearly all actives have a fitted effect of over 55% in size
#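 HEK-293-derived GP2 cells expressing PTHR1 and a GloSensor cAMP reporter, 3,000/well, plated overnight, given luciferin plus IBMX (each 0.5 mM as added) for 1 h at 37 °C, then compound for 1 h at 37 °C. Luminescence was read after 15 min at room temperature.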
# GLP1R ag – agonists of human GLP-1 receptor; P43220; HEK293 GLP-1R CRE-luciferase, luminescence, 4-6 h; cells express a hypersensitive GLP-1R form; Potency, µM (top dose mostly 45.6 µM), for the others: top-dose activation, most hits filed as activators; actives 0.007% (n = 380,000); AID 624172; further: % of control where 0% means no effect
# Target sequence (P43220 whole entry, looked up): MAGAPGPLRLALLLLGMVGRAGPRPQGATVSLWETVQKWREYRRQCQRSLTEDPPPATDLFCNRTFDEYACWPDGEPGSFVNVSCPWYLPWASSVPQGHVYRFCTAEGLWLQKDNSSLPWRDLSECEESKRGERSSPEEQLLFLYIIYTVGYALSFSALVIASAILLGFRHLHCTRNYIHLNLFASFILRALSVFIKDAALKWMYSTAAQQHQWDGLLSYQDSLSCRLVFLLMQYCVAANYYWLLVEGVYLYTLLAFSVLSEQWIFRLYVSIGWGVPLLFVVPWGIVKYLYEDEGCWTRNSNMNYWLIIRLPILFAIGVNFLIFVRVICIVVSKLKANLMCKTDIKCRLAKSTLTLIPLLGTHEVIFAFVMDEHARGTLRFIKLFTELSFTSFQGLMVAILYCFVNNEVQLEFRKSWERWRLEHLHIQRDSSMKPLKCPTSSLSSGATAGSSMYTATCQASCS
# GLP-1R inv ag – GLP-1 receptor (human) inverse agonism | P43220 | HEK293 GLP-1R CRE-luciferase, luminescence, 24 h; GLP-1R form is constitutively active | Potency, µM (titrated, usually from 38.3 µM), for inactives: at the top dose activity change, negative = inhibition, actives largely listed as inhibitors | actives 1.6% (n = 410,000) | AID 624417; further: on the % scale 0 is the no-effect control and ±100 the full control effect; nearly all actives have a fitted effect of over 55% in size
#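 HEK293 cells stably co-expressing a cAMP-responsive luciferase reporter and constitutively active GLP-1R were seeded, incubated 12 h, then exposed to compounds for 24 h at 37 C. Luminescence was read 12 min after detection reagent; inverse agonists lower signal.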
# GLS inh – glutaminase GLS (human) inhibition. actives 0.21% (n = 410,000). AID 624170. Potency, µM (series often up to 45.5 µM), without a hit: top-dose activity change, negative = inhibition, hits mostly inhibitors. GLS enzymatic activity, qHTS titration; further: on the % scale 0 is the no-effect control and ±100 the full control effect
#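 Glutamate formation by hKGA was monitored fluorometrically using coupled glutamate oxidase, HRP and Amplex Red. Substrate was added as 1 mM L-glutamine solution; incubation was 30 min at RT after an initial read.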
# Numbers without * were called inactive; i = inactive; ? = inconclusive; nt = no result given; [ ] = another dose, or the depositor's remark. The call rests on the fitted dose curve; in most records, active means well fitted curve in the direction sought with a large enough effect; inconclusive means small, poorly fitted or top-dose-only effect, or another doubt; inactive means no such curve, though single readings can be large; an effect the other way counts as inactive or inconclusive. Potency means the concentration at half of the fitted maximal effect.
SMILES,ALOX12 inh,GRP78 ERSR act,PTHR1 ag,GLP1R ag,GLP-1R inv ag,GLS inh
NC(=O)C1CCCc2c1[nH]c1ccc(Cl)cc21 (stereo unspecified),-20.2%[57.4 µM],nt,nt,nt,nt,nt
Cc1ccc(C(=O)Nc2cc(C(C)C)c(O)c(C(C)C)c2)cc1,-11.1%,-1.2%,i,-12.3%,4.47µM*,12.9%
COc1ccccc1-c1nc(NCc2cnc(C)cn2)c2ccccc2n1,20µM*,-1.5%,nt,nt,nt,nt
COc1cnc(-c2ccccc2)nc1Oc1cccc(C)c1C,0.0%,-5.4%,i,4.7%,11.2µM*,0.4%
C=CCNC(=S)N1CCN(c2ncc(C(F)(F)F)cc2Cl)CC1,?,-3.3%,-5.2%,17.9%,8.91µM*,13.2%
O=C1OC(/C=C/c2ccc(Cl)cc2)=NC/1=C/c1ccco1,39.8µM*,-4.4%,i,-16.5%,0.0%,9.4%
O=S(=O)(NC[C@H]1O[C@@H](CO)[C@@H](O)[C@H]1N1CCN(c2ccccc2)CC1)c1ccc(F)cc1,22.4µM*,nt,nt,nt,nt,nt
Cc1nc2c(cnn2C(C)C)cc1C(=O)N(C)Cc1ccc(Cl)c(Cl)c1,-0.1%,nt,nt,nt,nt,nt
COc1ccc(C(=O)NC(=S)NNC(=O)c2cccc(C)c2)cc1,?,?,-13.7%,0.0%,?,7.1%
Cc1cccc(-c2nc(Nc3ccc(N4CCOCC4)cc3)c3ccccc3n2)c1,2.4%,-4.2%,i,-15.2%,?,14.6%
Cc1cc(C(=O)Nc2ccc(Cl)cc2)c(C)n1-c1ccccc1,i,-10.8%,-39.0%,-21.5%,-82.3%,-2.3%
CC(NS(=O)(=O)OCC(Cl)(Cl)Cl)c1ccc(C(C)(C)C)cc1 (stereo unspecified),-0.7%,-12.0%,-78.7%,-6.7%,5.62µM*,2.1%
O=c1[nH]c2c(s1)C(c1ccc(O)cc1)C1C3CCC(C3)C1S2 (stereo unspecified),44.7µM*,2.1%,i,-3.9%,?,18.6%
CC(Sc1ncnc2nc[nH]c12)C(=O)Nc1ccc(OC(F)(F)F)cc1 (stereo unspecified),5.3%,nt,nt,nt,nt,nt
COc1ccc(-n2c(=O)c3c4c(sc3n(Cc3ccc(C(C)(C)C)cc3)c2=O)CCC4)c(OC)c1,?,0.3%,i,nt,6.31µM*,13.0%
O=S(=O)(Nc1ccccc1N1CCCCC1)c1ccc(Cl)s1,0.0%[57.4 µM],-0.4%,-2.5%[57.5 µM],-5.6%,10µM*,?
COC(=O)c1[nH]c2ccc(C)cc2c1NC(=O)CCN1CCCCC1,-0.1%,nt,nt,nt,nt,nt
CC1CCN(C(=O)CSc2n[nH]c(-c3cc(Br)ccc3O)n2)CC1,31.6µM*,nt,nt,nt,nt,nt
O=C(NC[C@H]1O[C@@H](CO)[C@@H](O)[C@H]1N1CCN(c2ccccn2)CC1)Nc1ccc(F)cc1F,10µM*,nt,nt,nt,nt,nt
CNc1oc(-c2cc(S(=O)(=O)N(C)C)c(C)o2)nc1C#N,1.2%,nt,nt,nt,nt,nt
O=C(c1ccccc1)N(C(=O)c1ccccc1)c1ccccc1,-13.0%,3.9%,-7.6%,10.6%,-20.4%,-6.7%
CC1=C(C(=O)OCc2ccccc2)C(c2cccs2)N2C(=O)CCSC2=N1 (stereo unspecified),-1.2%,-4.4%,-73.6%,17.2%,11.2µM*,3.9%
CCCCCCNC(=O)C(C#N)c1nc2ccccc2nc1N1CCN(C(=O)OCC)CC1 (stereo unspecified),18.3%,nt,nt,nt,nt,nt
COc1ccc(CC(=O)Nc2ncc([N+](=O)[O-])s2)cc1OC,35.5µM*,-1.3%,i,-3.0%,4.6%,?
O=C(Nc1ccc2snnc2c1)Nc1cccc2ccccc12,-20.3%,-4.8%,-18.3%[57.5 µM],-17.4%,10µM*,37.9%
SMILES,ALOX12 inh,GRP78 ERSR act,PTHR1 ag,GLP1R ag,GLP-1R inv ag,GLS inh
CC(=O)c1c(C)nc2ccc(Cl)cc2c1-c1ccccc1,-28.0%,nt,nt,nt,nt,nt
CCNC(=O)N[C@H]1C[C@@H](c2nc(-c3ccc(OC(F)(F)F)cc3)no2)N(C)C1,13.3%[176 µM],nt,nt,nt,nt,nt
CSC1=NC=C(C#N)C2=NC(c3c(Cl)cccc3Cl)NN12 (stereo unspecified),nt,-9.9%,-4.0%,3.1%,-16.6%,11.2µM*
CCCn1c(=O)c2ccccc2n2c(=S)[nH]nc12,-25.6%,-2.5%,-48.8%,-2.3%,12.1%,-23.7%
CCN(CC)C(=O)C1CCCc2c1[nH]c1ccc(Cl)cc21 (stereo unspecified),-19.2%,1.7%,-14.4%,-7.2%,4.47µM*,1.9%
Cc1ccc(-c2c(NC(=O)CN3CCC(C(N)=O)CC3)oc3ccc(Cl)cc3c2=O)cc1,10.8%,nt,nt,nt,nt,nt
Cc1ccc(-n2nnc(-c3nccs3)n2)cc1,-21.0%,-11.2%,-8.7%,-8.3%,2.82µM*,-4.7%
CC(C)NC(=O)Nc1ccc2c(c1)C(=O)N([C@H](C)CO)C[C@H](C)[C@@H](CN(C)Cc1ccc3c(c1)OCO3)OCCCC[C@@H](C)O2,0.0%,-4.9%,-19.2%,10.4%,10.7%,3.7%
O=c1cc(N2CCOCC2)oc2c(Nc3ccccc3)nccc12,7.1%[176 µM],nt,nt,nt,nt,nt
CCOC(=O)c1c(C)[nH]c(-c2csc(C)n2)c1C,-15.0%,7.2%,-6.8%,5.1%,-0.7%[7.66 µM],-7.7%
CC(=O)c1cccc(Nc2nc(-c3ccc(C)cc3)nc3ccccc23)c1,17.9%,nt,nt,nt,nt,nt
Cc1ccnc(Nc2nc3ccccc3o2)n1,-4.8%,-10.3%,-37.9%,-6.1%,2.51µM*,-2.5%
COc1ccc(CNC(=O)c2nn(Cc3ccccc3)c(=O)c3ccccc23)cc1,-6.9%,nt,nt,nt,nt,nt
COc1ccccc1Cn1c(=O)c2ccccc2n2c(SCC(=O)N3CCCCC3)nnc12,8.1%,-4.7%,i,-1.3%,4.4%,15.8µM*
Cc1nc(NCCC(C)C)sc1C(=O)NCc1ccco1,6.4%,nt,nt,nt,nt,nt
CCC(CO)[n+]1c(C)cc(/C=C2\Sc3ccccc3N2Cc2ccccc2)cc1C (stereo unspecified),50.1µM*,3.0%,-33.0%,-9.9%,?,5.5%
COc1cccc(Nc2c3c(nc4c(-c5ccccc5)c(C)nn24)CCC3)c1,-7.1%,-3.5%,-16.8%,1.6%,5.01µM*,5.2%
COc1cccc(C(=O)NCC2(c3ccccc3)CCCC2)c1OC,0.1%,-3.4%,-19.8%,14.7%,7.08µM*,-2.9%
CCCCOc1ccc(C(=O)OC2CC(C)N(C)CC2C)cc1 (stereo unspecified),-9.9%,1.3%,-15.9%[57.5 µM],16.1%,3.55µM*,10.6%
Cc1ccc(C(=O)Nc2cc3c(cc2SCc2ccco2)n(C)c(=O)n3C)cc1,7.94µM*,nt,nt,nt,nt,nt
Cc1oc2c(c1C(=O)NC1CCN(C)CC1)CN(Cc1ccc(F)cc1)CC2,-4.2%,nt,nt,nt,nt,nt
C=C1CCC2C(C)(C)[C@@H](O)CC[C@@]2(C)[C@@H]1COc1ccc2ccc(=O)oc2c1 (stereo partly specified),21.2%,14.3%,-44.4%,-3.3%,?,-0.6%
CC1(C)CC2CC(C)(CN2C(=O)c2cc(-c3ccccc3)on2)C1 (stereo unspecified),-7.2%,-4.1%,i,12.3%,2.82µM*,-1.7%
O=C(NC1CCCN(c2cc(-c3ccc(F)cc3)[nH]n2)C1)c1ccc2ncccc2c1 (stereo unspecified),22.0%,nt,nt,nt,nt,nt
